Results from PubChem BioAssay AID1159580 (chemical genetic matrix, 2015).
Values joined by “and” are separate entries in the source; they are usually repeats but may differ in a detail not shown here. Equal values may be shown once. Screen size: about 5,500 compounds; about 2,000 (36%) were called active. Another 18% or so got no clear call; they are omitted. Rule as the data show it: active = normalized growth mostly below about 0.91 (no sharp cut-off); inconclusive = no clear call, values can overlap the other calls; inactive = mostly above about 0.92. Some of the results follow.

Assay: chemical genetic growth profiling, strain panel (AID 1159580);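 also: tested at 20 µM; growth read once vehicle control cultures reached saturation at 30 °C; 1 = growth at the plate median or of vehicle wells; lower values mean less growth of the strain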
Details: S. cerevisiae deletion strains, growth OD

Measured: normalized growth

NC(N)=NCCN1CCCCCCC1
inactive: locus YAL013W, strain DEP1, active compounds read low 1 | locus YAL021C, strain ccr4, active compounds read low 1.02 | locus YAL026C, strain drs2, active compounds read low 1.02 | locus YAL030W, strain snc1, active compounds read low 1.03 | locus YBL061C, strain skt5, active compounds read low 1.03 | locus YBR009C, strain hhf1, active compounds read low 1.03 | locus YBR021W, strain FUR4, active compounds read low 1.01 | locus YBR023C, strain chs3, active compounds read low 1.03 | locus YBR171W, strain sec66, active compounds read low 1.06 | locus YBR229C, strain ROT2, active compounds read low 1 | locus YBR231C, strain swc5, active compounds read low 0.999 | locus YBR279W, strain paf1, active compounds read low 1.02 | locus YCL011C, strain gbp2, active compounds read low 1.04 | locus YCL016C, strain dcc1, active compounds read low 1.02 | locus YCL029C, strain bik1, active compounds read low 1.01 | locus YCL061C, strain MRC1, active compounds read low 1.03 | locus YCL069W, strain vba3, active compounds read low 1.03 | locus YCR088W, strain abp1, active compounds read low 1.03 | locus YDL005C, strain med2, active compounds read low 1.04 | locus YDL035C, strain GPR1, active compounds read low 1.01 | locus YDL040C, strain nat1, active compounds read low 1.02 | locus YDL074C, strain BRE1, active compounds read low 1.01 | locus YDL101C, strain DUN1, active compounds read low 1 | locus YDL185W, strain tfp1, active compounds read low 1.01 | locus YDL192W, strain arf1, active compounds read low 1.03 | locus YDR001C, strain nth1, active compounds read low 1.02 | locus YDR069C, strain doa4, active compounds read low 1.02 | locus YDR101C, strain arx1, active compounds read low 1.01 | locus YDR137W, strain rgp1, active compounds read low 1.04 | locus YDR159W, strain sac3, active compounds read low 1.05 | locus YDR162C, strain NBP2, active compounds read low 1 | locus YDR195W, strain ref2 1.01 | locus YDR297W, strain sur2, active compounds read low 1.03 | locus YDR318W, strain mcm21, active compounds read low 1.02 | locus YDR334W, strain swr1, active compounds read low 1.03 | locus YDR335W, strain msn5, active compounds read low 1.03 | locus YDR388W, active compounds read low 1.02 | locus YDR392W, strain spt3, active compounds read low 0.986 | locus YDR502C, strain sam2, active compounds read low 1.01 | locus YEL003W, strain gim4, active compounds read low 1.02 | locus YEL037C, strain rad23, active compounds read low 1.03 | locus YEL061C, strain CIN8 (second series), active compounds read low 1.02 | locus YEL061C, strain CIN8, active compounds read low 1.01 | locus YER015W, strain faa2, active compounds read low 1.03 | locus YER016W, strain bim1, active compounds read low 1.02 | locus YER110C, active compounds read low 1.03 | locus YER111C, strain swi4, active compounds read low 1.03 | locus YER155C, strain BEM2 (second series), active compounds read low 1 | locus YER155C, strain BEM2, active compounds read low 0.998 | locus YER167W, strain BCK2, active compounds read low 1 | locus YFR010W, strain ubp6, active compounds read low 1.03 | locus YGL078C, strain dbp3, active compounds read low 1.04 | locus YGL086W, strain mad1, active compounds read low 1 | locus YGL167C, strain pmr1, active compounds read low 1.05 | locus YGL173C, strain kem1, active compounds read low 1.03 | locus YGL227W, strain vid30, active compounds read low 1.03 | locus YGL240W, strain doc1, active compounds read low 1.02 | locus YGL248W, strain PDE1, active compounds read low 1.01 | locus YGL253W, strain hxk2, active compounds read low 1.02 | locus YGR078C, strain PAC10, active compounds read low 1 | locus YGR135W, strain pre9, active compounds read low 1.02 | locus YGR252W, strain gcn5, active compounds read low 0.994 | locus YHR013C, strain ard1, active compounds read low 1.05 | locus YHR027C, strain rpn1, active compounds read low 1.03 | locus YHR030C, strain SLT2, active compounds read low 1.01 and 0.977 | locus YHR079C, strain IRE1 (second series), active compounds read low 1.02 | locus YHR079C, strain IRE1, active compounds read low 0.983 | locus YHR094C, strain hxt1, active compounds read low 1.02 | locus YHR129C, strain ARP1, active compounds read low 1 | locus YHR142W, strain chs7, active compounds read low 1.05 | locus YHR200W, strain rpn10, active compounds read low 1.03 | locus YIL066C, strain RNR3, active compounds read low 1.01 | locus YIL073C, strain SPO22, active compounds read low 1.04 | locus YIL125W, strain kgd1, active compounds read low 1.02 | locus YIR030C, strain dcg1, active compounds read low 1.02 | locus YJL092W, strain hpr5, active compounds read low 1.03 | locus YJL095W, strain BCK1 (second series), active compounds read low 1.02 | locus YJL095W, strain BCK1, active compounds read low 1.01 and 0.982 | locus YJL115W, strain asf1, active compounds read low 1.03 | locus YJL129C, strain trk1, active compounds read low 1.06 | locus YJL134W, strain LCB3, active compounds read low 1 | locus YJL154C, strain vps35, active compounds read low 1.01 | locus YJL164C, strain tpk1, active compounds read low 1.04 | locus YJL166W, strain qcr8, active compounds read low 1.04 | locus YJL168C, strain set2, active compounds read low 1.03 | locus YJL187C, strain SWE1 (second series), active compounds read low 1.01 | locus YJL187C, strain SWE1, active compounds read low 1.04 | locus YJR043C, strain POL32, active compounds read low 1 | locus YJR066W, strain TOR1, active compounds read low 0.932 | locus YKL009W, strain mrt4, active compounds read low 1.02 | locus YKL068W, active compounds read low 1.01 | locus YKL085W, strain MDH1 (second series), active compounds read low 1.01 | locus YKL085W, strain MDH1, active compounds read low 1.01 | locus YKL160W, strain elf1, active compounds read low 1.04 | locus YKR001C, strain vps1, active compounds read low 1.03 | locus YKR026C, strain gcn3, active compounds read low 1.03 | locus YKR091W, strain srl3, active compounds read low 1.02 | locus YLL001W, strain dnm1, active compounds read low 1.02 | locus YLL026W, active compounds read low 1.03 | locus YLL041C, strain sdh2, active compounds read low 1.02 | locus YLR027C, strain aat2, active compounds read low 1.02 | locus YLR039C, strain RIC1, active compounds read low 1 | locus YLR058C, strain SHM2, active compounds read low 1.01 | locus YLR102C, strain apc9, active compounds read low 1.02 | locus YLR113W, strain HOG1, active compounds read low 0.985 | locus YLR221C, strain rsa3, active compounds read low 1.05 | locus YLR258W, strain gsy2, active compounds read low 1.03 | locus YLR262C, strain YPT6, active compounds read low 1.03 | locus YLR268W, strain sec22, active compounds read low 1.02 | locus YLR320W, strain mms22, active compounds read low 1.05 | locus YLR330W, strain CHS5, active compounds read low 1.01 | locus YLR342W, strain FKS1 (second series), active compounds read low 1.02 | locus YLR342W, strain FKS1, active compounds read low 1.06 | locus YLR357W, strain rsc2, active compounds read low 1.03 | locus YLR370C, strain arc18, active compounds read low 1.03 | locus YLR371W, strain rom2, active compounds read low 1.02 | locus YLR384C, strain iki3, active compounds read low 1.03 | locus YLR418C, strain cdc73, active compounds read low 1.03 | locus YML016C, strain PPZ1, active compounds read low 1.01 | locus YML032C, strain rad52, active compounds read low 1.02 | locus YML120C, strain ndi1, active compounds read low 1.04 | locus YML124C, strain tub3, active compounds read low 1.03 | locus YMR058W, strain fet3, active compounds read low 1.02 | locus YMR078C, strain ctf18, active compounds read low 1.02 | locus YMR125W, strain sto1, active compounds read low 1.03 | locus YMR129W, active compounds read low 1.02 | locus YMR205C, strain PFK2, active compounds read low 1.05 | locus YMR223W, strain ubp8, active compounds read low 1.02 | locus YMR231W, strain pep5, active compounds read low 1.04 | locus YMR307W, strain GAS1, active compounds read low 0.992 | locus YNL067W, strain RPL9B, active compounds read low 1 | locus YNL071W, strain lat1, active compounds read low 1.03 | locus YNL128W, strain TEP1, active compounds read low 1.02 | locus YNL183C, strain NPR1, active compounds read low 0.959 | locus YNL233W, strain BNI4, active compounds read low 1.01 | locus YNL248C, strain rpa49, active compounds read low 1.04 | locus YNL250W, strain rad50, active compounds read low 1.01 | locus YNL271C, strain bni1, active compounds read low 1.02 | locus YNL298W, strain CLA4, active compounds read low 1.03 | locus YNL307C, strain MCK1, active compounds read low 1.02 | locus YNL322C, strain KRE1 (second series), active compounds read low 1.05 | locus YNL322C, strain KRE1, active compounds read low 1 | locus YNR049C, strain mso1, active compounds read low 1.03 | locus YNR052C, strain pop2, active compounds read low 1.01 | locus YOL012C, strain htz1 0.825 | locus YOL147C, strain pex11, active compounds read low 1.02 | locus YOR001W, strain rrp6, active compounds read low 0.997 | locus YOR061W, strain CKA2, active compounds read low 1.01 | locus YOR069W, strain VPS5, active compounds read low 1 | locus YOR070C, strain gyp1, active compounds read low 1.05 | locus YOR080W, strain dia2, active compounds read low 1.03 | locus YOR083W, strain WHI5, active compounds read low 1.03 | locus YOR106W, strain vam3, active compounds read low 1.05 | locus YOR136W, strain idh2, active compounds read low 1.02 | locus YOR144C, strain elg1, active compounds read low 1.02 | locus YOR184W, strain ser1, active compounds read low 1.03 | locus YOR231W, strain MKK1, active compounds read low 0.993 | locus YOR265W, strain rbl2, active compounds read low 1.05 | locus YOR270C, strain vph1, active compounds read low 1.07 | locus YOR290C, strain snf2, active compounds read low 0.981 | locus YOR316C, strain cot1, active compounds read low 1.02 | locus YPL051W, strain arl3, active compounds read low 1.02 | locus YPL055C, strain LGE1, active compounds read low 1.01 | locus YPL078C, strain atp4, active compounds read low 1.03 | locus YPL106C, strain sse1, active compounds read low 1.02 | locus YPL240C, strain hsp82, active compounds read low 1.04 | locus YPL256C, strain CLN2, active compounds read low 0.977 | locus YPR119W, strain clb2, active compounds read low 1.03 | locus YPR141C, strain kar3, active compounds read low 1.02 | locus YPR163C, strain tif3, active compounds read low 1.03 | locus YPR167C, strain met16, active compounds read low 1.02 | strain wtn01, active compounds read low 1.03
active: locus YLR262C, strain YPT6 (second series), active compounds read low 1.25 [resistant] | locus YNL209W, strain ssb2, active compounds read low 0.87
